Compound activity as filed in PubChem.
Tau fluor cs = counter-screen for tau fibril formation inhibitors. tau K18 P301L Alexa594 fluorescence, heparin fibrillization. Potency, µM (top dose mostly 57.7 µM), inactives show at the highest dose activity change, negative = decrease. actives 0.93% (n = 280,000). AID 1463; note: nearly all actives have a fitted effect of over 55% in size
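Human tau K18 P301L (15 uM unlabeled, 0.24 uM Alexa 594-labeled) in 100 mM sodium acetate pH 7 with 20 uM heparin, 6 hr at 37 C. ThT 30 uM added, 1 hr ambient; Alexa 594 FP and total fluorescence read at 555/632 nm.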
TexasRed fluor = alters Texas Red total fluorescence, flagging assay interference | TRb/SRC2 Texas Red total fluorescence interference | Potency, µM (top dose mostly 106 µM), inactives show top-dose fluorescence change, negative = quenching | actives 0.29% (n = 280,000); active = well fitted curve in either direction with a large enough effect; inconclusive = small, poorly fitted or top-dose-only effect
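Flags fluorescent or light-absorbing compounds by total fluorescence, S + 2P, at 555 nm excitation and 632 nm emission. Mixture: 20 nM Texas Red SRC2 peptide, 0.6 uM human TRb LBD, 1 uM T3, 5% DMSO; compound exposure 5 h at ambient temperature.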
Tau fibril FP = tau fibrillization inhibition (FP) | P10636 | K18 P301L tau heparin fibrillization, Alexa594 FP, 6 h | Potency, µM (titrated, usually from 57.7 µM), inactives show at the highest dose activity, negative = inhibition, actives largely listed as inhibitors | actives 0.39% (n = 280,000); note: nearly all actives have a fitted effect of over 55% in size
Target sequence (P10636 561-689 P618L limits assumed): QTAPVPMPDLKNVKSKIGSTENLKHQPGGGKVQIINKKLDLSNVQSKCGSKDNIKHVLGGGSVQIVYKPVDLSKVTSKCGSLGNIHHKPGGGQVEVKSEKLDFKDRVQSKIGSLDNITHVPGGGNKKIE
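K18 P301L tau (15 uM unlabeled/0.24 uM Alexa 594-labeled, final) + compound + heparin 20 uM final; 100 mM NaOAc pH 7; 6 hr 37 C; ThT 30 uM final added, 1 hr RT; FP ex 555/em 632 nm.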
RGS12 GoLoco inh = inhibitors of human Gai1-RGS12 GoLoco interaction (red fluorophore); P63096; Gai1:RGS12 GoLoco peptide FP, rhodamine, 10 min; Potency, µM (titrated, usually from 61.6 µM), without a hit: at the top dose activity, negative = inhibition, most hits filed as inhibitors; actives 0.44% (n = 230,000); AID 880; active = well fitted inhibition curve with a large enough effect, not every such curve was filed as active; inactive = no such curve, though single readings can be large or run the other way; note: nearly all actives have a fitted effect of over 30% in size
Target sequence (P63096 whole entry, looked up): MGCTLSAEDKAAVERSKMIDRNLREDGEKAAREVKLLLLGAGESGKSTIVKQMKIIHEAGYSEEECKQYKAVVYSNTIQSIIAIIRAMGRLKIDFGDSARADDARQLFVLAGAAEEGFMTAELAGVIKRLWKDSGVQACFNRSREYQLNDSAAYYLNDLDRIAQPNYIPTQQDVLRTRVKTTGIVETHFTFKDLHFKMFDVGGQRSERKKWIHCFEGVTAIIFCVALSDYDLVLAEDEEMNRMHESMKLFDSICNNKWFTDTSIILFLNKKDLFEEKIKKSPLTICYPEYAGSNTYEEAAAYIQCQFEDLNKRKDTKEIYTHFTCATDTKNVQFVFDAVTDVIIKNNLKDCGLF
TRb SRC2 PPI = disrupts binding of human TR beta to SRC2; TRbeta-SRC2 peptide binding, fluorescence polarization; receptor liganded with 1 µM T3; Potency, µM (doses to about 106 µM), for the others: top-dose activity change, negative = inhibition, hits mostly inhibitors; actives 0.065% (n = 280,000);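 note: plate controls were bound peptide for no effect and peptide without receptor for full effect; nearly all actives have a fitted effect of over 50% in size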
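Human TRb LBD (0.6 uM) plus Texas Red-labeled SRC2 peptide (20 nM), 1uM T3, 5% DMSO, 5 hr at ambient temperature. Decreased polarization (555/632 nm) flags inhibition; data normalized to free and bound peptide controls.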
Tau ThT inhib = inhibitors of human tau fibril formation, thioflavin T binding. recombinant tau K18 P301L (four-repeat tau fragment), heparin-induced fibrillization, ThT fluorescence. P10636. actives 2.1% (n = 270,000). Potency, µM (highest dose often 57.4 µM), inactives show top-dose activity, negative = inhibition, usual class: inhibitors; note: nearly all actives have a fitted effect of over 55% in size
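Tau K18 P301L fragment (15 uM unlabeled plus 0.24 uM Alexa 594-labeled) in 100 mM sodium acetate pH 7 with compound, fibrillization induced by 20 uM heparin for 6 hr at 37 C. Thioflavin T (30 uM) added, fluorescence read after 1 hr (ex 450, em 510 nm).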
* = called active by the depositor; ? = inconclusive; · = no result shown; [ ] = remark or other dose. Shown are actives, neighbours in structure and some others; about 3.1% of the full set was active somewhere. Unless noted, calls come from the whole dose curve; as a rule, active = well fitted curve in the direction sought with a large enough effect; inconclusive = small, poorly fitted or top-dose-only effect, or another doubt; inactive = no such curve, though single readings can be large; an effect the other way counts as inactive or inconclusive. Unless noted, % is set by controls: 0 for no effect and ±100 for the full control effect; potency is the fitted concentration of half-maximal effect.

SMILES | Tau fluor cs | TexasRed fluor | Tau fibril FP | RGS12 GoLoco inh | TRb SRC2 PPI | Tau ThT inhib
COc1ccc(/C=N/N=C2/NC(=O)C(CC(=O)O)S2)cc1OCc1ccccc1Cl (centres undefined) | -7.0% | 1.4% | 2.7% | 5.9% | 3.8% | -15.6%
CCn1c(C)nc2cc(C(=O)N/N=C/c3ccc(O)cc3)ccc21 | 0.1% | 4.9% | 3.6% | 106.0% | 2.9% | ?
CSc1nnc(-c2ccco2)c(-c2ccco2)n1 | ? | -12.2% | ? | -36.3% | -0.2% | 12.6µM*
O=C(NNc1ccccc1)C(CCO)C(=O)NNc1ccccc1 | 0.4% | -3.3% | 7.1% | -3.9% | -3.4% | 0.3%
COc1ccc(-c2ccc(C(=S)N3CCN(C(C)=O)CC3)o2)cc1 | -27.8% | 1.0% | ? | -9.0% | -4.0% | 28.2µM*
Cc1ccc(NC(=O)CCCN2C(=O)COc3ccc(C)cc32)c(C)c1 | -11.7% | 1.0% | 5.3% | · | 1.4% | -8.2%
NS(=O)(=O)c1ccc(N/C=C\C(=O)c2ccc(F)cc2)cc1 | -3.7% | -0.1% | 3.2% | 2.3% | -6.1% | -1.8%
O=S(=O)(O)c1ccc2c(N=Nc3ccc(S(=O)(=O)O)c4ccccc34)c(O)c(S(=O)(=O)O)cc2c1 | · | -17.9% | · | 1.1% | ? | ·
NS(=O)(=O)c1ccc(NC(=S)NCCc2ccccc2)cc1 | -2.9% | 0.9% | -6.8% | -4.0% | -2.1% | 9.8%
COc1ccc(C(=O)/C=C/c2ccc(F)cc2)c(OC(=O)c2ccc([N+](=O)[O-])cc2)c1 | 12.6µM*[quencher] | -0.6% | 0.3% | -4.3% | 5.4% | 10µM*
COCCNC(=O)c1onc(CSc2ccncc2)c1C(=O)NCCOC | 21.2% | -0.4% | 0.2% | 1.9% | -2.2% | 11.3%
CCN1c2ccccc2N(C)C1(C)c1ccccc1 (centres undefined) | ? | 44.7µM*[fluorescent] | 15.8µM* | 8.91µM* | ? | 4.47µM*
CN(C)S(=O)(=O)c1cccc(NC(=S)N/N=C/c2cccc(O)c2)c1 | -19.3% | 0.0% | -9.6% | 22.1% | -0.9% | -13.2%
CC(C)C[C@H](NC(=O)c1[nH]cnc1C(=O)Nc1ccc(CNC(=O)OC(C)(C)C)cc1)C(=O)OC(C)(C)C | ? | -0.4% | ? | 3.9% | -0.7% | 3.8%
COc1ccc(OC)c(NC(=S)N(CCc2c(C)[nH]c3ccccc23)Cc2cccs2)c1 | 7.08µM*[quencher] | 0.3% | 3.3% | -1.4% | 1.2% | -13.3%
Oc1nc(Nc2ccc(F)cc2)sc1/C=C1\C=Nc2ccccc21 | 7.08µM*[quencher] | -9.6% | 1.4% | 44.6% | 12.9% | 4.47µM*
S=C(Nc1ccc(Cl)cc1)Nc1cccc2cnccc12 | ? | 10.6% | ? | -1.1% | -11.9% | 25.1µM*
CCCCCCc1cc2cc(-c3nnc(-c4ccc(C)cc4)o3)c(=O)oc2cc1O | -5.2% | 2512µM*[quencher] | -0.5% | · | -18.2%[53 µM] | ?
COc1cc([N+](=O)[O-])cc(/C=N/NC(=O)c2cc(-c3ccccc3)nc3ccccc23)c1O | ? | -7.5% | 13.0% | 17.6% | 5.1% | 15.8µM*
O=C(OCn1ncc(Cl)c(Cl)c1=O)c1ccccc1Cl | -14.5% | -1.6% | -20.0% | -6.4% | 1.8% | 14.1µM*
CCOc1cccc(/C=N/NC(=O)c2cc(-c3cccn3C)n[nH]2)c1O | ? | -4.4%[53 µM] | 10.9% | 31.4% | -3.7%[53 µM] | ?
CC(=O)Nc1ccc(NC(=O)c2ccco2)cc1 | -14.0% | -2.1% | -11.8% | 3.8% | -5.7% | -16.8%
CCCn1cc(S(=O)(=O)c2ccccc2)c(=O)c2cc(F)c(N3CCCC(C)C3)cc21 (centres undefined) | -7.3% | -6.5% | 6.8% | · | 1.0% | -6.4%
COc1ccc(CNC(=O)CCSCc2ccc(C)cc2)cc1 | -21.9% | 0.8% | 3.5% | 0.9% | -0.9% | -13.7%
